Laboratory results: PubChem BioAssay (Tox21)
Inconclusive results are not listed. Where a call stands in place of a potency, no number is given. Activity calls are given as the source filed them. Unless noted, the call rests on the fitted dose curve.

Tests used:
[1] = target: Gonadotropin-releasing hormone receptor (Homo sapiens) (UniProt P30968); assay: Human gonadotropin-releasing hormone receptor (GnRHR) small molecule agonists, calcium flux assay in GnRHR-HEK293 cells (AID 1920063); further: nearly all actives have a fitted effect of over 35% in size; further: potency means the concentration at half of the fitted maximal effect
Outline: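 Calcium flux, agonist mode, human GnRHR stably integrated in HEK293; dye 1 h at 37 C before compound; Ex/Em=480/540 kinetic read, 3 min; 15 concentrations, triplicate.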

[2] = G protein-coupled receptor (GPCR) small molecule agonists, calcium flux assay: HEK293 wild type cell line counter screen (AID 1920065); further: potency means the concentration at half of the fitted maximal effect
Outline: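 Non-specific calcium responders were flagged by adding DMSO-dissolved compounds to dye-loaded cells and reading 480/540 nm fluorescence each second for 3 min; ATP served as positive control.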

[3] = p53 small molecule agonists, cell-based qHTS assay with rat liver microsomes: qHTS cell viability counter screen (AID 1963580); further: nearly all actives have a fitted effect of over 45% in size; further: potency means the concentration at half of the fitted maximal effect
Outline: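 Cytotoxicity counter screen: intracellular ATP measured by CellTiter-Glo luminescence in the same wells as the beta-lactamase reporter read, on HCT-116 p53RE-bla cells exposed 16 h at 37 C to compounds with rat liver microsomes and NADPH, each 0.5 mg/mL final.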

[4] = p53 small molecule agonists, cell-based qHTS assay: qHTS cell viability counter screen (AID 1963581); further: nearly all actives have a fitted effect of over 45% in size; further: potency means the concentration at half of the fitted maximal effect
Outline: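 Multiplexed with the reporter read, a CellTiter-Glo step (30 min, room temperature) gauges ATP-based viability of HCT-116 p53RE-bla cells after 16 h compound incubation at 37 C.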

[5] = target: 5-hydroxytryptamine receptor 2A (Homo sapiens) (UniProt P28223); assay: 5-hydroxytryptamine receptor 2A (HTR2A) small molecule antagonists, cell-based qHTS assay (AID 1963586); further: nearly all actives have a fitted effect of over 45% in size; further: potency means the concentration at half of the fitted maximal effect
Outline: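 CHO cells stably expressing human HTR2A were plated for 18 h at 37 C, then loaded with calcium dye for 1 h. Compounds were preincubated 5 min at room temperature before DOI (4 nM solution) was added. Kinetic fluorescence was read for 3 min.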

[6] = target: 5-hydroxytryptamine receptor 2A (Homo sapiens) (UniProt P28223); assay: 5-hydroxytryptamine receptor 2A (HTR2A) small molecule agonists, cell-based qHTS assay (AID 1963587); further: nearly all actives have a fitted effect of over 30% in size; further: potency means the concentration at half of the fitted maximal effect
Outline: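 CHO cells stably expressing human HTR2A, plated 18 h, loaded with calcium dye 1 h at 37 C. Agonist mode: compounds added and intracellular calcium fluorescence recorded kinetically for 2 min at 1 sec intervals.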

[7] = target: Muscarinic acetylcholine receptor M1 (Homo sapiens) (UniProt P11229); assay: Cholinergic receptor muscarinic 1 (CHRM1) small molecule antagonists, cell-based qHTS assay (AID 1963588); further: nearly all actives have a fitted effect of over 40% in size; further: potency means the concentration at half of the fitted maximal effect
Outline: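 Compounds were tested at 15 concentrations in three independent runs. Dye-loaded CHRM1-CHO cells were exposed 5 min at room temperature before stimulation by acetylcholine added at 50nM. Intracellular calcium was read kinetically on FDSS for 3 min.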

[8] = target: Muscarinic acetylcholine receptor M1 (Homo sapiens) (UniProt P11229); assay: Cholinergic receptor muscarinic 1 (CHRM1) small molecule agonists, cell-based qHTS assay (AID 1963589); further: nearly all actives have a fitted effect of over 35% in size; further: potency means the concentration at half of the fitted maximal effect
Outline: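 qHTS, 15-point titration, 3 independent runs: compounds pin-transferred onto dye-loaded CHRM1-CHO cells (human M1), calcium fluorescence followed every second to detect agonism.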

[9] = cAMP Responsive Elements (CRE) small molecule antagonists, cell-based qHTS assay (AID 1963591; active means well fitted inhibition curve with a large enough effect in the signal ratio in the repeat runs, not every such curve was filed as active; the % refers to the signal ratio)
Outline: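 Fluorescence intensity from cleaved LiveBLAzer B/G substrate (2 h, room temperature) quantified CRE-bla activity in HEK 293T cells exposed 3 h to compound with 0.25 uM final NKH477.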

[10] = target: Beta-2 adrenergic receptor (Homo sapiens) (UniProt P07550); assay: Adrenergic beta2 receptor (ADRB2) small molecule antagonists, cell-based qHTS assay (AID 1963592); further: nearly all actives have a fitted effect of over 50% in size; further: potency means the concentration at half of the fitted maximal effect
Outline: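 Assay format: CHO-ADRB2 cells, 18-20hr seeding at 37C/5% CO2, then compound plus 1nM isoproterenol agonist mix for 0.5hr RT. Homogeneous time-resolved fluorescence cAMP detection after 1hr, expressed as 665/615 nm ratio.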

[11] = target: Beta-2 adrenergic receptor (Homo sapiens) (UniProt P07550); assay: Adrenergic beta2 receptor (ADRB2) small molecule agonists, cell-based qHTS assay (AID 1963593);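 further: CHO cells stably overexpressing human ADRB2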
Outline: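 CHO cells stably over-expressing ADRB2 were plated overnight at 37C, then dosed with compounds plus a stimulation mix containing 100uM IBMX and 25uM Ro-20-1724 for 0.5hr at room temperature. cAMP was measured by HTRF competition, 1hr.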

[12] = target: D(2) dopamine receptor (Homo sapiens) (UniProt P14416); assay: Dopamine D2 receptor (DRD2) small molecule agonists, cell-based qHTS assay (AID 1963594); further: nearly all actives have a fitted effect of over 35% in size; further: potency means the concentration at half of the fitted maximal effect
Outline: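 HEK293 cells stably expressing human DRD2, pre-treated with PDE inhibitor Ro20-1724 (0.1 mM final) and compound 10 min at room temperature, then stimulated with NKH477 (200nM […]) for 30 min. cAMP read by HTRF (665/620 nm).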

[13] = target: D(2) dopamine receptor (Homo sapiens) (UniProt P14416); assay: Dopamine D2 receptor (DRD2) small molecule antagonists, cell-based qHTS assay (AID 1963595; active means well fitted inhibition curve with a large enough effect in the signal ratio in the repeat runs, with a control signal flat; the % refers to the signal ratio; further: potency means the concentration at half of the fitted maximal effect)
Outline: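 HEK293 cells stably expressing DRD2, preincubated with 0.1 mM Ro20-1724 and compounds 10 min, were stimulated with 200 nM NKH477 plus 12 nM quinpirole for 30 min at room temperature; cAMP measured by HTRF (665/620 nm).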

[14] = target: KiSS-1 receptor (Homo sapiens) (UniProt Q969F8); assay: Human kisspeptin (KISS1R) small molecule agonists, calcium flux assay in KISS1R-HEK293 cells (AID 1920064; active means well fitted activation curve with a large enough effect in the repeat runs; further: potency means the concentration at half of the fitted maximal effect)
Outline: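 Triplicate 15-concentration series were applied to dye-loaded human KISS1R HEK293 cells, and agonist-evoked calcium fluorescence was captured for 3 min.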

[15] = p53 small molecule agonists, cell-based qHTS assay with human liver microsomes: qHTS cell viability counter screen (AID 1963579); further: nearly all actives have a fitted effect of over 45% in size; further: potency means the concentration at half of the fitted maximal effect
Outline: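 After the 460/530 nm beta-lactamase read, CellTiter-Glo was added to the same wells and luminescence measured after 30 min at room temperature, giving viability of p53RE-bla cells treated 16 h with compounds plus microsomes and NADPH.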

[16] = cAMP Responsive Elements (CRE) small molecule agonists, cell-based qHTS assay (AID 1963590); further: potency means the concentration at half of the fitted maximal effect
Outline: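 Quantitative HTS for CRE agonists: HEK 293T CRE-bla cells, overnight plating, 3 h compound incubation at 37 C/5% CO2, then 2 h room-temperature LiveBLAzer B/G FRET substrate loading.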

[17] = p53 small molecule agonists, cell-based qHTS assay (AID 1963582; active means well fitted activation curve with a large enough effect in the signal ratio in the repeat runs, not every such curve was filed as active; the % refers to the signal ratio)
Outline: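 Beta-lactamase reporter cells (p53RE-bla) treated with compounds for 16 h at 37 C; FRET substrate, 2 h, room temperature; fluorescence intensity.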

[18] = p53 small molecule agonists, cell-based qHTS assay with human liver microsomes (AID 1963577);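 further: p53 response element beta-lactamase reporter cells with liver microsomes plus NADPH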
Outline: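 Steps: plate p53RE-bla cells, incubate 5 h at 37 C; add compound in DMSO; add microsomes (0.5 mg/mL final) and NADPH (0.5 mg/mL final); incubate 16 h at 37 C; add LiveBLAzer, 2 h RT; read fluorescence.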

[19] = p53 small molecule agonists, cell-based qHTS assay with rat liver microsomes (AID 1963578)
Outline: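 Metabolic activation is supplied by rat liver microsomes with NADPH (each 0.5 mg/mL final). p53RE-bla cells incubate with compound 16 h at 37 C; reporter activity is measured by LiveBLAzer fluorescence.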

[20] = Nuclear factor erythroid 2-related factor 2/antioxidant responsive element (Nrf2/ARE) small molecule agonists: luciferase reporter gene qHTS assay in human keratinocytes (AID 1919969); further: nearly all actives have a fitted effect of over 35% in size

Chain of Muscarinic acetylcholine receptor M1 (Homo sapiens) (P11229 whole entry, looked up): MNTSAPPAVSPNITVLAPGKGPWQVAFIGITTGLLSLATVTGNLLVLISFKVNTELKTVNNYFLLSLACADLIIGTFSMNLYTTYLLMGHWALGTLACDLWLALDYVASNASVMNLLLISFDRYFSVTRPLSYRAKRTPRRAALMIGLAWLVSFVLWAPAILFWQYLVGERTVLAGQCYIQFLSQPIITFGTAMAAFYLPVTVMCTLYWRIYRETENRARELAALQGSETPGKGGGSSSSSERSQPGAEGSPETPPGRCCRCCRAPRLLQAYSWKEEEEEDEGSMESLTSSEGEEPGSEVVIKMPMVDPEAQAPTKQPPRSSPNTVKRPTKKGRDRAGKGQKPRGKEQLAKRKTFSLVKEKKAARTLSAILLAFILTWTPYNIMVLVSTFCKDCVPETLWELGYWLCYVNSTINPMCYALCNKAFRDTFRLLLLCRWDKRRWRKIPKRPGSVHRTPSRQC
Chain of Beta-2 adrenergic receptor (Homo sapiens) (P07550 whole entry, looked up): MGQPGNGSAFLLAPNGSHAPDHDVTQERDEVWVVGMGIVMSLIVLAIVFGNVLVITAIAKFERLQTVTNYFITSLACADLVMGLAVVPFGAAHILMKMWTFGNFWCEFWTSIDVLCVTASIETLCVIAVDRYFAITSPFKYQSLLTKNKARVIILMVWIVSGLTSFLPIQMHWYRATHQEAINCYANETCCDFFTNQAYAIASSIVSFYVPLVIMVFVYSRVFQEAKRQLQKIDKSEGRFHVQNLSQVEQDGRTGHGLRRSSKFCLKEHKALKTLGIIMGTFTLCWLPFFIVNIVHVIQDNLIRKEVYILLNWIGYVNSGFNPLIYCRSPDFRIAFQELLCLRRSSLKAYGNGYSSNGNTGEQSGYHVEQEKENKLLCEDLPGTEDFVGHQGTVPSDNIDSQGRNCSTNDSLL
Chain of KiSS-1 receptor (Homo sapiens) (Q969F8 whole entry, looked up): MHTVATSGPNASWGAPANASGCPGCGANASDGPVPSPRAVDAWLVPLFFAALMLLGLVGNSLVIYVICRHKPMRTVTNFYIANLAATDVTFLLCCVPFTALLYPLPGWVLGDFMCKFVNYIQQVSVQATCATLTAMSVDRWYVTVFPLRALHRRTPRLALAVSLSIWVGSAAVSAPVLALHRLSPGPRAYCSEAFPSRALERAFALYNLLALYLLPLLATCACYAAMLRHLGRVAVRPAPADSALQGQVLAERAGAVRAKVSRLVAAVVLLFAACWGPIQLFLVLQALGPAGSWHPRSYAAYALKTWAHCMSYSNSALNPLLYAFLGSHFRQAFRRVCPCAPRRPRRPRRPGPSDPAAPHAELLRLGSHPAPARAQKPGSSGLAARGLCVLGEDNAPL
Chain of 5-hydroxytryptamine receptor 2A (Homo sapiens) (P28223 whole entry, looked up): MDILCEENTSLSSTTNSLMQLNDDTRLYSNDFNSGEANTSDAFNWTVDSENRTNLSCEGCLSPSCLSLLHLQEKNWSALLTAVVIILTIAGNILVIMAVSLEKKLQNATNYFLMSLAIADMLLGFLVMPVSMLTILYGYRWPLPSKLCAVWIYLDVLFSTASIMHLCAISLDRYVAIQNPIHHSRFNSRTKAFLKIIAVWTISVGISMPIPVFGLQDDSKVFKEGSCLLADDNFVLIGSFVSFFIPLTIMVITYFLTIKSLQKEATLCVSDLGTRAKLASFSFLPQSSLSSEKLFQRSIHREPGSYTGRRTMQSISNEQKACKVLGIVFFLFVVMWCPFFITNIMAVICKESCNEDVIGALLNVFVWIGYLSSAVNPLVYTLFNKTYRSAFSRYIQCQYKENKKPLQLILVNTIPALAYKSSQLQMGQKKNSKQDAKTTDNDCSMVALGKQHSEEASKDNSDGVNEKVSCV
Chain of D(2) dopamine receptor (Homo sapiens) (P14416 whole entry, looked up): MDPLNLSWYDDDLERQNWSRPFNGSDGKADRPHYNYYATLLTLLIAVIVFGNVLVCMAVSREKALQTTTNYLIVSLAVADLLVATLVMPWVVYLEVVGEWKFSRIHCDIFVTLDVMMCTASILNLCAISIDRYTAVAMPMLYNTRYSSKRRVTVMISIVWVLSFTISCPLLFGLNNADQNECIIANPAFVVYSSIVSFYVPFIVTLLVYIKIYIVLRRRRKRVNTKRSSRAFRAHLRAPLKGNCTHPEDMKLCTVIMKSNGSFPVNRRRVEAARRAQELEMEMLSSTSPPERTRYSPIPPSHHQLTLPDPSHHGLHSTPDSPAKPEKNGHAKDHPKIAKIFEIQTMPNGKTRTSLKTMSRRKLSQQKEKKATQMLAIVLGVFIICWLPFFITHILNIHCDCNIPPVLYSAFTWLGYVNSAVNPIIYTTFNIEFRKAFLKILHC
Chain of Gonadotropin-releasing hormone receptor (Homo sapiens) (P30968 whole entry, looked up): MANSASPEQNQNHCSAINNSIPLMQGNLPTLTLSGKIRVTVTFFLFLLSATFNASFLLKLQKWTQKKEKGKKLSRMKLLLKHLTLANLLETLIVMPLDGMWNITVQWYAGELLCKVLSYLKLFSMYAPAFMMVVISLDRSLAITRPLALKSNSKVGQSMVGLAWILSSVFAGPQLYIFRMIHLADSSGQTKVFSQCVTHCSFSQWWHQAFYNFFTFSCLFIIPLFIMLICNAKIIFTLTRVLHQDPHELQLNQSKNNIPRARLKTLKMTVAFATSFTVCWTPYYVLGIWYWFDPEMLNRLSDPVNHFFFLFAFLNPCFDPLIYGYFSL

Row | Compound | Potency [1] | Potency [2] | Potency [3] | Potency [4] | Potency [5] | Potency [6] | Potency [7] | Potency [8] | Potency [9] | Potency [10] | Potency [11] | Potency [12] | Potency [13] | Potency [14] | Potency [15] | Potency [16] | Potency [17] | Potency [18] | Potency [19] | Potency [20]
1 | COP(=S)(OC)Oc1cc(Cl)c(Br)cc1Cl | inactive | inactive | inactive | inactive | inactive | inactive | inactive | inactive | inactive | inactive | inactive | inactive | inactive | – | – | – | – | – | – | –
2 | [C-]1=CC=CC1.[Cl][Zr+2][Cl].c1cc[cH-]c1 | – | – | inactive | inactive | inactive | – | – | inactive | inactive | inactive | – | inactive | inactive | inactive | inactive | inactive | – | – | – | –
3 | COP(=S)(OC)Oc1nc(Cl)c(Cl)cc1Cl | – | inactive | inactive | inactive | – | inactive | inactive | inactive | – | inactive | inactive | inactive | inactive | inactive | – | – | inactive | – | – | –
4 | CC(=O)[O-].CC(=O)[O-].O.O.[Cd+2] | – | inactive | inactive | – | inactive | 27.2 µM (active) | inactive | inactive | – | – | inactive | inactive | inactive | inactive | – | inactive | – | – | – | –
5 | CC(=O)[O][Sn]([c]1ccccc1)([c]1ccccc1)[c]1ccccc1 | – | 38.9 µM (active) | 1.62 µM (active) | 10.2 µM (active) | – | 24.5 µM (active) | – | 24.5 µM (active) | – | 61.1 µM (active) | – | 52.4 µM (active) | 3.06 µM (active) | 49 µM (active) | – | – | – | inactive | inactive | –
6 | CC(=O)[O-].CC(=O)[O-].[Hg+2] | 38.9 µM (active) | inactive | 16.2 µM (active) | 7.25 µM (active) | inactive | 49 µM (active) | 21.1 µM (active) | – | – | – | – | 14.2 µM (active) | 5.45 µM (active) | – | 3.63 µM (active) | – | – | – | – | –
7 | CC(=O)[O-].CC(=O)[O-].[Co+2] | inactive | inactive | inactive | inactive | inactive | inactive | inactive | inactive | inactive | inactive | inactive | inactive | inactive | – | inactive | inactive | – | – | – | –
8 | CC(C)Br | – | – | inactive | – | inactive | inactive | inactive | inactive | inactive | inactive | – | inactive | inactive | inactive | inactive | – | inactive | inactive | – | –
9 | c1ccc(OCC2CO2)cc1 (configuration not stated) | – | inactive | inactive | – | inactive | inactive | inactive | inactive | – | inactive | inactive | inactive | inactive | inactive | inactive | inactive | inactive | inactive | inactive | –
10 | CCCSP(=O)(OCC)SCCC | inactive | – | – | – | inactive | inactive | inactive | inactive | – | inactive | – | inactive | inactive | inactive | inactive | – | – | – | – | –
11 | Clc1ccc(CO/N=C(\Cn2ccnc2)c2ccc(Cl)cc2Cl)c(Cl)c1 | inactive | inactive | inactive | – | – | – | – | – | – | – | inactive | inactive | – | – | inactive | inactive | – | – | inactive | –
12 | Cc1cc(C)c(C(=O)P(=O)(C(=O)c2c(C)cc(C)cc2C)c2ccccc2)c(C)c1 | – | inactive | inactive | inactive | inactive | inactive | inactive | inactive | – | inactive | inactive | – | inactive | inactive | inactive | inactive | – | inactive | inactive | –
13 | COc1ccc2[nH]cc(CCN(C(C)C)C(C)C)c2c1 | – | inactive | inactive | – | – | – | inactive | inactive | – | inactive | inactive | inactive | inactive | – | inactive | – | inactive | inactive | inactive | –
14 | CC(=O)O.CC(=O)O.CC(=O)O.CC(=O)O.CC(=O)O.CC(=O)O.CC(=O)O.O.O.[Cr].[Cr].[Cr] | inactive | inactive | inactive | inactive | inactive | inactive | inactive | – | inactive | inactive | inactive | inactive | inactive | – | inactive | inactive | – | – | – | –
15 | CC1(C)CCC(Cc2ccc(Cl)cc2)C1(O)Cn1cncn1 (configuration not stated) | – | inactive | inactive | inactive | 16.8 µM (active) | 49 µM (active) | inactive | inactive | – | – | – | inactive | – | inactive | 45.8 µM (active) | – | – | – | – | –
16 | COc1ccc(Cc2nccc3cc(OC)c(OC)cc23)cc1OC | inactive | inactive | inactive | inactive | – | – | – | – | inactive | inactive | inactive | inactive | inactive | inactive | inactive | 11.9 µM (active) | – | inactive | inactive | inactive
17 | O=S1(=O)OCCO1 | inactive | inactive | inactive | inactive | – | inactive | inactive | inactive | inactive | inactive | inactive | – | inactive | inactive | inactive | inactive | inactive | inactive | inactive | inactive
18 | O=C1CN2CCOC2(c2ccccc2Cl)c2cc(Cl)ccc2N1 (configuration not stated) | inactive | inactive | inactive | – | inactive | inactive | inactive | inactive | inactive | inactive | – | inactive | inactive | inactive | inactive | inactive | inactive | inactive | inactive | inactive
